FLuc counter = firefly luciferase modulation, counter-screen for miR-21 project | purified FLuc, Km substrates, luminescence inhibition | P08659 | 360,000 tested, 6.9% active | AID 588342 | Potency, µM (top dose mostly 57.5 µM), inactives show at the highest dose activity change, negative = inhibition, hits mostly inhibitors;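 further: plate controls were vehicle for no effect and reference inhibitor for full effect; nearly all actives have a fitted effect of over 55% in size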
Target sequence (P08659 whole entry, looked up): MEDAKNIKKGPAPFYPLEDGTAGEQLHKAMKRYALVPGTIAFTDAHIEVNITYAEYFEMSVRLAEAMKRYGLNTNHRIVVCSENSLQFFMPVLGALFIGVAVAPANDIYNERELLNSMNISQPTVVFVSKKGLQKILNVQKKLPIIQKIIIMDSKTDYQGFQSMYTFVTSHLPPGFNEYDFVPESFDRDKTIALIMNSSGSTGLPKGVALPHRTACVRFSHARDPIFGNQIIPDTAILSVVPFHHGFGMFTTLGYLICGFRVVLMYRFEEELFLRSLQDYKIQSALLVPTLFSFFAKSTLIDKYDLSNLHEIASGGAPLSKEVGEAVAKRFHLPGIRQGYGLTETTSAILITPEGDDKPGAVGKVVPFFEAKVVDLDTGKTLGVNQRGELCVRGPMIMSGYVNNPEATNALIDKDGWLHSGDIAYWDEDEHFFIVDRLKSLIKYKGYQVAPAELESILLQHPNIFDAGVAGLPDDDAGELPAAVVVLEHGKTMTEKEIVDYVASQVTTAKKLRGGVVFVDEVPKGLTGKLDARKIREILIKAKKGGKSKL
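Biochemical qHTS of compounds, final roughly 60 µM downward over six points, against 10 nM purified firefly luciferase using Km concentrations of substrates (10 uM D-luciferin, 10 uM ATP) in Tris acetate pH 7.5 buffer; luminescence output.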
Luc counter = blocks Kinase-Glo luciferase, a counter-screen artifact; AID 1379; 200,000 tested, 0.28% active; Kinase-Glo luciferase, ATP luminescence, 8 min; Potency, µM (top dose mostly 38.3 µM), for the others: top-dose activity change, negative = inhibition, most hits filed as inhibitors; Q27757; further: on the % scale 0 is the no-effect control and ±100 the full control effect; nearly all actives have a fitted effect of over 60% in size
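Inhibition of Kinase-Glo luciferase light generation was assessed at 10 uM ATP in pH 7.2 imidazole buffer, with luminescence measured after eight minutes at ambient temperature.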
NPC1 prom act = activates the NPC1 promoter; Huh7 NPC1 promoter luciferase reporter, 24 h; Potency, µM (series often up to 9.22 µM), for the others: at the top dose activation, actives largely listed as activators; 320,000 tested, 2.4% active; further: % of control where 0% means no effect; nearly all actives have a fitted effect of over 60% in size
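Huh7 reporter cells (NPC1 promoter driving luciferase) are dosed with compound for 24 h at 37 °C, 5% CO2; luciferase detection reagent is then added and luminescence measured after 10 min at ambient temperature.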
SMN2 splice enh = enhancers of SMN2 splice variant expression | Potency, µM (highest dose often 46.1 µM), for the others: top-dose activity change, positive = activation, most hits filed as activators | AID 1458 | HEK293 SMN2-luciferase splicing reporter, luminescence, 30-36 h | 210,000 tested, 2.8% active; further: % of control where 0% means no effect; nearly all actives have a fitted effect of over 55% in size
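HEK293 cells carry an SMN2 […]–luciferase reporter in which exon 7 inclusion puts luciferase in frame. Cells were plated 10-12 h before compound addition, then incubated 30-36 h at 37C. ONE-Glo luminescence was read; sodium butyrate at 4.5 mM final served as control.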
Rab9 promoter act = Rab9 promoter activation | Huh7 Rab9 promoter-luciferase reporter, luminescence, 24 h | AID 485297 | 320,000 tested, 2.8% active | Potency, µM (series often up to 9.22 µM), for inactives: at the highest dose activation, negative = inhibition, hits mostly activators; further: % of control where 0% means no effect; nearly all actives have a fitted effect of over 60% in size
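Promoter activation is measured as luciferase luminescence in Huh7 cells stably transfected with a Rab9 promoter–luciferase construct, following 24 h compound exposure at 37 °C and 10 min reagent incubation at ambient temperature.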
An asterisk follows results filed as active; ? = inconclusive; . = no result shown; [ ] = dose if it differs, or a comment. Most compounds without a hit are left out; they make up all but 7.3% or so of the library. The call rests on the fitted dose curve; in most records, active means well fitted curve in the direction sought with a large enough effect; inconclusive means small, poorly fitted or top-dose-only effect, or another doubt; inactive means no such curve, though single readings can be large; an effect the other way counts as inactive or inconclusive. Potency means the concentration at half of the fitted maximal effect.

SMILES | FLuc counter | Luc counter | NPC1 prom act | SMN2 splice enh | Rab9 promoter act
Cc1cccc(CSCCNC(=O)CN(c2ccccc2)S(=O)(=O)N(C)C)c1 | 0% | . | . | -18% | .
CCc1ccc(OCc2nc(-c3ccccn3)no2)c(Br)c1 | 0.54µM* | -17% | 0.32µM* | 0.5µM* | 0.4µM*
C/C(=N\Nc1nc(-c2ccccc2)cs1)c1cccs1 | 0.85µM* | -16% | 3.5µM* | 2.8µM* | 2µM*
Cc1nc(NCc2cccnc2)c2c3c(sc2n1)CC(C)CC3 (configuration not stated) | 24µM* | 3% | 11% | -6% | 6%
COc1cc(-c2cc(N3C(=O)Nc4ccccc4N3O)n[nH]2)cc(OC)c1OC | -2% | 0% | -3% | 3% | -2%
COC(=O)c1ccc(C(=O)Nc2ccc(-c3nc4cc(NC(=O)c5ccc(C(=O)OC)cc5)ccc4o3)cc2)cc1 | -11% | . | . | -1% | .
NS(=O)(=O)c1cccc(NC(=O)Nc2ccccc2)c1 | ? | . | 8% | . | -1%
CNC(=O)/C(C#N)=C\c1ccc(CNS(=O)(=O)c2ccc(Cl)cc2)o1 | 1% | 1% | -3% | 11% | 6%
Cc1cccc(C)c1OCc1cc(C(=O)N2CCCCCCC2)no1 | ? | . | 15% | . | 23%
CC(=O)Nc1ccc(CN2CCCCCCC2)cc1 | -1% | 1% | 1% | 12% | 1%
CCN(CC)C(=O)Oc1ccc2c(c1)O/C(=C\c1ccco1)C2=O | 3µM* | . | ? | . | ?
Cc1ccc(/C=C\c2nccc3c2[nH]c2ccccc23)cc1 | 1.7µM* | -1% | ? | ? | ?
Brc1c(CSc2nc3ccccc3s2)nc2ncccn12 | 12µM* | -1% | 3.2µM* | 7.1µM* | 3.2µM*
Cc1ccsc1/C=N/NC(=O)c1ccc2nc[nH]c2c1 | ? | -5% | 23% | 21% | ?
Cc1cc(-c2ccc(N=Nc3cc(S(=O)(=O)O)c4ccccc4c3N)c(C)c2)ccc1N=Nc1cc(S(=O)(=O)O)c2ccccc2c1N | . | . | . | -2% | .
O=C(O)c1ccccc1C(=O)Nc1nc(-c2ccc3ccccc3c2)cs1 | 17µM* | . | 1% | . | ?
Oc1ccc(-c2nccc(-c3cccs3)n2)cc1 | 8.5µM* | 1% | ? | ? | 22%
Cc1ccc(Nc2nnc(SCC(=O)Nc3cccnc3Cl)s2)cc1C | 1.1µM* | -10% | -4% | 18% | -9%
CC(C)CN1C(=O)c2ccc(NC(=O)c3ccco3)cc2C1=O | 19µM* | 1% | ? | . | ?
CCOC(=O)c1ccc(NC(=O)c2ccccc2)cc1 | -3%[2.3 µM] | -5% | 2.8µM* | 10µM* | 2.8µM*
COc1cccc(-n2c(=O)c3c(C)c(C)sc3n(CC(=O)NCCc3ccc(OC)c(OC)c3)c2=O)c1 | -2% | . | . | -6% | .
COc1c2c(c(C(=O)/C=C/C(C)=C/c3ccccc3)c3c1OCO3)CCN(C)C2 | . | -1% | . | 1% | .
CN=c1scc(-c2cccs2)n1/N=C/c1ccccc1O | 0.17µM* | ? | -37% | -80% | -51%
O=C(Nc1ccc(Cl)cn1)c1ccc2c(Cl)c3c(nc2c1)CCC3 | 0.19µM* | . | 0.32µM* | . | ?
O=C(N/N=C\c1ccncc1)c1ccc(Br)s1 | 15µM* | . | -4% | . | 5%
SMILES | FLuc counter | Luc counter | NPC1 prom act | SMN2 splice enh | Rab9 promoter act
CCOc1ccc(CNC(=O)c2cnc3c(C)cccn3c2=O)cc1 | 1% | . | . | . | .
OC(CCN1CCCCC1)(c1ccccc1)C1CC2C=CC1C2 (configuration not stated) | . | . | 6%[46.1 µM] | . | -7%[46.1 µM]
CCOC(=O)c1ccc(NC(=O)CSc2nc3ccccc3c(=O)n2CCNC(C)=O)cc1 | 1% | . | . | . | .
Cc1cc2cc3c(cc2nc1SCc1ccc(C(=O)O)cc1)OCCO3 | 19µM* | 5% | 2% | 5% | -3%
O=C(N/N=C/c1ccc(-c2ccc(S(=O)(=O)Nc3ncccn3)cc2)o1)c1cc2ccccc2cc1O | 21µM* | -5% | 0% | ? | 1%
CCCCOC(=O)Cn1nnc2sc(-c3ccccc3)cc2c1=O | -3% | . | . | -1% | .
Cn1nnc2cc(C(=O)Nc3ccc4ccccc4c3)ccc21 | 1.9µM* | 0% | 0.89µM* | 3.2µM* | 0.4µM*
NC(C(=O)O)[C@H](O)C(=O)O (some centres not stated) | . | . | . | 3% | .

Screening data from PubChem.
